# In the library only some 8% were active in any assay of this set; here they are far more common.
# KB-3-1 tox – kills parental KB-3-1 adenocarcinoma cells; Potency, µM (doses to about 46.1 µM), hits mostly cytotoxic; actives 1.4% (n = 400,000); KB-3-1 viability, CellTiter-Glo ATP luminescence, 72 h; further: on the % scale 0 is the no-effect control and ±100 the full control effect; nearly all actives have a fitted effect of over 60% in size
#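 Cells are dispensed, compounds pinned in, plates held at 37 °C for 72 h, then CellTiter-Glo is added and luminescence read after 10 minutes. Cell line: parental KB-3-1 in phenol-red-free DMEM, 10% FBS.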
# SW480 rereplic – induces DNA re-replication in SW480 colon adenocarcinoma cells | SW480 DNA re-replication, Hoechst DNA content imaging, 48 h | Potency, µM (titrated, usually from 46.1 µM), without a hit: at the highest dose re-replication activation, actives largely listed as activators | actives 1.8% (n = 340,000); further: % of control where 0% means no effect; nearly all actives have a fitted effect of over 55% in size
#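 Treated cells incubate 48 hr (37 C, 5% CO2), are stained 40 min with Hoechst, and nuclear fluorescence is enumerated; a rise in nuclei with high DNA signal marks re-replication.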
# KB-V1 MDR tox – kills drug-selected multidrug resistant KB-V1 cells | KB-V1 MDR cells viability, CellTiter-Glo, 72 h | actives 3.4% (n = 400,000) | Potency, µM (highest dose often 46.1 µM), most hits filed as cytotoxic; further: on the % scale 0 is the no-effect control and ±100 the full control effect; nearly all actives have a fitted effect of over 60% in size
#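 In this primary screen, KB-V1 cells overexpressing P-gp are incubated with library compounds (lowest to highest concentration) for 72 h at 37 degrees C before a luminescent ATP viability read.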
# HT1080 IDH1KD tx – HT-1080 IDH1 knockdown cell toxicity (counter line); HT-1080 IDH1 knockdown viability, ATP luminescence, 48 h; Potency, µM (series often up to 46.1 µM), inactives show at the highest dose activity, negative = toxicity, hits mostly cytotoxic; actives 2% (n = 360,000); AID 686971;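 further: 0% = DMSO wells and -100% = cell-free medium wells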
#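 After a 2 h attachment period, IDH1KD HT-1080 cells took pin-transferred compound for 48 h at 37 °C; ATP-based luminescence after 10 min room-temperature reagent incubation reported viability.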
# MCF10A rereplic – inducers of DNA re-replication in MCF 10A breast cells | MCF 10A DNA re-replication, Hoechst nuclear intensity, 48 h | Potency, µM (doses to about 46.1 µM), without a hit: top-dose activity, positive = re-replication, usual class: activators | actives 2.9% (n = 350,000); further: % of control where 0% means no effect; nearly all actives have a fitted effect of over 50% in size
# HT1080-NT tox – kills 2HG-producing HT-1080-NT fibrosarcoma cells. Potency, µM (highest dose often 46.1 µM), inactives show top-dose activity, negative = less viability, usual class: cytotoxic. HT-1080-NT fibrosarcoma viability, CellTiter-Glo ATP luminescence, 48 h. actives 1.6% (n = 360,000);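 further: NT is the 2HG producing partner of a matched IDH1 knockdown line; 0% = DMSO-treated cells and -100% = media-only wells without cells; nearly all actives have a fitted effect of over 55% in size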
#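 Luminescent CellTiter-Glo readout after 48 hours of compound exposure at 37 degrees C defined viability of HT-1080-NT cells. Activity was normalized to DMSO wells and cell-free media wells; concentration-response curves were fitted and assigned curve classes.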
# Active calls of the source: *; i = inactive; ? = inconclusive; · = no result shown; [ ] = dose if it differs, or a comment. The call rests on the fitted dose curve; in most records, active means well fitted curve in the direction sought with a large enough effect; inconclusive means small, poorly fitted or top-dose-only effect, or another doubt; inactive means no such curve, though single readings can be large; an effect the other way counts as inactive or inconclusive. Potency means the concentration at half of the fitted maximal effect.
SMILES,KB-3-1 tox,SW480 rereplic,KB-V1 MDR tox,HT1080 IDH1KD tx,MCF10A rereplic,HT1080-NT tox
CCOC(=O)[C@]12Cc3cc(OC)ccc3[C@H]1N(C1CCCCC1)C(=O)c1cc(OC)ccc12,16µM*,·,?,18µM*,·,23µM*
CC(C)CC[C@@H](O)[C@](C)(O)C1CC[C@@]2(O)C3=CC(=O)[C@@H]4C[C@@H](O)[C@@H](O)C[C@]4(C)C3CC[C@]12C (some centres not stated),i,-17%,i,9%,7%,?
COc1ccc(S(=O)(=O)N2Cc3ccccc3-n3nncc3C2)cc1,i,·,i,1%,·,2%
C=CCN(C1=NCCN1)c1c(Cl)cccc1Cl,·,-1%,·,·,0%,·
Cc1noc(C)c1CSCC(=O)Nc1ccc(C#N)c(Cl)c1,i,-22%,i,0%,5%,-6%
CCC12CN3CCN(CC(C3)/C1=N/NC(=O)c1ccncc1)C2,i,?,i,1%,14%,4%
O=C(CCl)NN=C(c1ccccc1)c1ccccc1,?,?,i,-6%,15µM*,12%
C=C(CO)CC1CC(O)[C@]2(C)OC3CC4OC5C[C@]6(C)O[C@]7(C)CCC8OC9C[C@]%10(C)OC%11C(C)=CC(=O)OC%11CC%10OC9C[C@@H](C)C8OC7CC6O[C@]5(C)C/C=C\C4OC3CC2O1 (some centres not stated),?,-2%,?,8%,-5%,8%
Nc1ccc(N2CCN(Cc3ccccc3Cl)CC2)c(Cl)c1,?,2%,i,-9%,21µM*,1%
Cc1oc(-c2ccc(Cl)cc2)nc1CN1C(=O)CN=C(c2ccccc2)c2ccccc21,i,·,i,·,·,·
Cc1ccc(-n2c(C)cc(/C=N/NC(=O)c3ccc(CN4CCOCC4)cc3)c2C)cc1,i,8%,16µM*,?,22%,-15%
NC(N)=NS(=O)(=O)c1ccc(N)cc1,i,-23%,i,14%,?,14%
CC1OC(OC2CCC3(C)C(CCC4C3CC(O)C3(C)C(C5=CC(=O)OC5)CCC43O)C2)CC(O)C1OC1CC(O)C(OC2CC(O)C(OC3OC(CO)C(O)C(O)C3O)C(C)O2)C(C)O1 (configuration not stated),·,?,·,·,6%,·
CCCCCCC(=O)CCCCCC/C=C/C[C@@H](O)[C@H](O)[C@@](N)(CO)C(=O)O,·,2%,·,·,11%,·
CC(=O)[O][Hg][c]1ccccc1,·,?,·,·,43%,·
Cc1c(C(=O)NCCC2=CCCCC2)oc2ccc(S(=O)(=O)N3CCC4(CC3)OCCO4)cc12,?,24%,16µM*,-27%,?,-11%
CN(C)c1ccc(C(=O)N/N=C/C23CC[C@@H](O)CC2(O)CC[C@@H]2[C@@H]3CCC3(C)C(C4=CC(=O)OC4)CCC23O)cc1 (some centres not stated),6.5µM*,11%,?,10µM*,?,?
O=[N+]([O-])c1ccccc1-c1cc(-c2ccccc2)cc(-c2ccccc2)[n+]1Cc1ccccc1Cl,9.2µM*,?,i,10µM*,?,7.3µM*
COc1cc(NC(=O)c2cccc3c(-c4cccnc4)coc23)cc(OC)c1OC,?,·,7.3µM*,-14%,·,?
CCN(CC)S(=O)(=O)c1ccc(NN=C(C#N)C#N)cc1,i,16%,i,-27%,10µM*,-24%
CCC(=NCCOc1ccc(Cl)cc1)c1c(O)n(C)c(=O)n(C)c1=O,?,5%,18µM*,-14%,0%,?
O=C1CN=C(c2cccs2)c2c(sc3c2CCCC3)N1,?,21µM*,?,10µM*,13µM*,11µM*
CCC(=NCCc1c[nH]c2ccccc12)c1c(O)n(-c2ccc(C)cc2)c(=O)[nH]c1=O,i,?,21µM*,-12%,?,3%
COC(=O)C(O)(c1ccc(NC(=S)NC(=O)c2ccc(Cl)cc2Cl)cc1)C(F)(F)F (configuration not stated),?,40%,18µM*,-9%,?,-19%
O=C(Nc1ccc(OC(F)(F)F)cc1)c1cccn(Cc2ccccc2Cl)c1=O,i,·,i,·,·,·
SMILES,KB-3-1 tox,SW480 rereplic,KB-V1 MDR tox,HT1080 IDH1KD tx,MCF10A rereplic,HT1080-NT tox
CCCCn1c(N)c(C(=O)NCc2cccs2)c2nc3ccccc3nc21,?,3.3µM*,13µM*,?,1.2µM*,?
COc1cc(C(=O)Nc2ccc(Br)cc2C(=O)c2ccccc2Cl)cc(OC)c1OC,i,-5%,?,-8%,10%,1%
COC(=O)C1=C(c2ccc(F)cc2OCc2ccccc2)C[C@@H]2CC[C@H]1N2C(=O)NCCN1CCOCC1,i,?,i,0%,0.58µM*,2%
COCCN1C(=O)NC(=O)/C(=C\c2ccc(F)cc2)C1=O,i,-5%,i,-4%,5.2µM*,4%
OC(CN1CC=C(c2ccccc2)CC1)c1ccccc1 (configuration not stated),i,23%,i,1%,-6%,-2%
CC(=O)OC(C)(C)/C=C/C(=O)C(C)(O)C1[C@H](O)C[C@@]2(C)C3CC=C4C(CC[C@@H](O)C4(C)C)[C@]3(CO)C(=O)C[C@]12C (some centres not stated),?,?,3.7µM*,0.033µM*,?,0.1µM*
O=C(CN1C(=O)CN=C(c2ccccc2)c2ccccc21)Nc1cccc(C(F)(F)F)c1,i,·,i,·,·,·
COc1cc(-c2ccc(N)c(OC)c2)ccc1N,i,0%,i,-4%,-50%,-13%
O=C1NC[C@H](CCCCN2C[C@H](Cc3ccccc3)N(CCc3ccccc3)C(=O)C2=O)N(CC2CCCCC2)C1=O,i,·,i,?,·,20%
CCCCCCC(=O)N/N=C/c1c(O)n(C(C)CC)c(=S)[nH]c1=O (configuration not stated),?,?,i,15µM*,?,?
COC(=O)C1=Nc2ccccc2/C1=C\c1c(O)n(-c2ccc(Br)cc2)c(=O)[nH]c1=O,i,-3%,i,?,?,?
OC(COCc1ccc(Cl)cc1)CN1CC=C(c2ccccc2)CC1 (configuration not stated),?,25%,?,?,15µM*,-4%
O=CC=O,·,-9%,·,·,2%,·
Cc1ccc(N2CCN(C(=O)c3cn(CC4CCCCC4)nn3)C(C)C2)cc1 (configuration not stated),i,21%,?,?,21µM*,?
CCC1(O)CCC2C3CCC4=CC(=O)CCC4C3CCC21CC (configuration not stated),i,-1%,?,1%,15%,3%

# Assay outcomes (PubChem)
